{"source": "the supplement of paper PMC12819154", "about": "“High-throughput peptide-centric local stability assay extends protein–ligand identification to membrane proteins, tissues and bacteria” (Nature Structural & Molecular Biology, 2025);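 further: lysate desalted by size exclusion to strip endogenous ATP, peptide intensities built from DIA-NN precursor signals, and peptides missing any value discarded before comparison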"}
{"compound": "Nc1ncnc2c1ncn2[C@@H]1O[C@H](COP(=O)(O)OP(=O)(O)OP(=O)(O)O)[C@@H](O)[C@H]1O [adenosine 5'-triphosphate]", "experiment": "log2 fold change of tryptic peptide abundance, ligand vs vehicle (limited proteolysis) (log2 ratio); higher = more trypsin-susceptible (destabilized)", "conditions": "ligand concentration: 5 mM; sample: E. coli desalted lysate; replicate design: treated before aliquoting", "method": "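HT-PELSA: desalted E. coli K-12 BW25113 lysate (with 12 mM MgCl2) incubated with 5 mM ATP (pH 7) or water for 30 min at 25 C, then a 4 min trypsin pulse at 22 C. Peptides were quantified by DIA-MS (4 replicates). Value is the peptide log2 fold change (treated/control); negative = stabilized. Scale: negative = ligand-stabilized region.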"}
{"target": "UniProt P03835 (peptide sequence: DLASMGQLVK, peptide start residue: 402)", "log2 fold change": -1.3}
{"target": "UniProt P25516 (peptide sequence: KTLGLTGEEK, peptide start residue: 823)", "log2 fold change": -0.721}
{"target": "UniProt Q46919 (peptide sequence: MHDLLDNK, peptide start residue: 59)", "log2 fold change": 0.557}
{"target": "UniProt Q46855 (peptide sequence: VGYESASQFSR, peptide start residue: 285)", "log2 fold change": 0.235}
{"target": "UniProt P05707 (peptide sequence: VGSKHNSGYSAAK, peptide start residue: 146)", "log2 fold change": -3.4}
{"target": "UniProt P52061 (peptide sequence: FHCVLVYLR, peptide start residue: 118)", "log2 fold change": -0.642}
{"target": "UniProt P02919 (peptide sequence: SIGSLAK, peptide start residue: 507)", "log2 fold change": 0.413}
{"target": "UniProt P09832 (peptide sequence: HVTCAYR, peptide start residue: 313)", "log2 fold change": 0.367}
{"target": "UniProt P32141 (peptide sequence: ASGGFAMLAVDQR, peptide start residue: 12)", "log2 fold change": -0.432}
{"target": "UniProt P37908 (peptide sequence: RNQDMLLSVLDLEK, peptide start residue: 188)", "log2 fold change": -2.2}
{"target": "UniProt P06710 (peptide sequence: HQLEHILNEEHIAHEPR, peptide start residue: 185)", "log2 fold change": -1.86}
{"target": "UniProt P04994 (peptide sequence: TGAALHDILHVLK, peptide start residue: 149)", "log2 fold change": 0.643}
{"target": "UniProt P76256 (peptide sequence: DENGIWHGEETEAVLKPEIVHER, peptide start residue: 130)", "log2 fold change": -0.588}
{"target": "UniProt P0AAS7 (peptide sequence: LEGWSESGAQAK, peptide start residue: 20)", "log2 fold change": -0.938}
{"target": "UniProt P0AEK2 (peptide sequence: ALSDDQRAGILAQVPAGR, peptide start residue: 191)", "log2 fold change": 0.83}
{"target": "UniProt P76562 (peptide sequence: EHYRLRR, peptide start residue: 544)", "log2 fold change": 0.855}
{"target": "UniProt P77522 (peptide sequence: IMPTATNAR, peptide start residue: 392)", "log2 fold change": 1.07}
{"target": "UniProt P08142 (peptide sequence: KRFTGAEFIVHFLEQQGIK, peptide start residue: 11)", "log2 fold change": 1.49}
{"target": "UniProt P42599 (peptide sequence: LSECQKVCFVPR, peptide start residue: 252)", "log2 fold change": -0.582}
{"target": "UniProt P08956 (peptide sequence: ITGDADKDAR, peptide start residue: 763)", "log2 fold change": -3.68}
{"target": "UniProt P0ADA3 (peptide sequence: IATMGSTGTSSTR, peptide start residue: 346)", "log2 fold change": 0.385}
{"target": "UniProt P02358 (peptide sequence: TKHAVTEASPMVK, peptide start residue: 92)", "log2 fold change": 0.374}
{"target": "UniProt P07013 (peptide sequence: LVLSGTVCR, peptide start residue: 5)", "log2 fold change": -0.606}
{"target": "UniProt P0AEE1 (peptide sequence: AIELKGHK, peptide start residue: 121)", "log2 fold change": 0.899}
{"target": "UniProt P39407 (peptide sequence: EFFDPLR, peptide start residue: 90)", "log2 fold change": 0.583}
{"target": "UniProt P23847 (peptide sequence: MAEMIQADWAK, peptide start residue: 392)", "log2 fold change": -0.859}
{"target": "UniProt P0AAB8 (peptide sequence: EQCDLLVCGHHHSFINR, peptide start residue: 102)", "log2 fold change": -0.697}
{"target": "UniProt P17888 (peptide sequence: TNYAVSGER, peptide start residue: 188)", "log2 fold change": -1.98}
{"target": "UniProt P20083 (peptide sequence: VQDLQVVGTCGKR, peptide start residue: 147)", "log2 fold change": -1.89}
{"target": "UniProt P76034 (peptide sequence: DAPCEVILLGGVYQKK, peptide start residue: 127)", "log2 fold change": -0.81}
{"target": "UniProt P0AFU4 (peptide sequence: LMTASWPGNVR, peptide start residue: 344)", "log2 fold change": -1.31}
{"target": "UniProt P76422 (peptide sequence: NTHGTGCTLSAALAALRPR, peptide start residue: 207)", "log2 fold change": -1.45}
{"target": "UniProt P37326 (peptide sequence: YNPAPDLADAMK, peptide start residue: 179)", "log2 fold change": -0.342}
{"target": "UniProt P45955 (peptide sequence: AVYQQVISKYPGTDGAK, peptide start residue: 238)", "log2 fold change": 0.687}
{"target": "UniProt P05719 (peptide sequence: FDTTDLVFVPK, peptide start residue: 54)", "log2 fold change": -0.655}
{"target": "UniProt P23836 (peptide sequence: VLVVEDNALLR, peptide start residue: 3)", "log2 fold change": 0.563}
{"target": "UniProt P77775 (peptide sequence: TGVVLAPDGGILGK, peptide start residue: 163)", "log2 fold change": -0.725}
{"target": "MurF (peptide sequence: VVALTGSSGK, peptide start residue: 102) (UniProt P11880)", "log2 fold change": -1.5}
{"target": "UniProt P00490 (peptide sequence: QCNPALAALLDK, peptide start residue: 460)", "log2 fold change": 1.07}
